hcDAF12 agonist: activators of H. contortus DAF-12 nuclear receptor; activation, % at 6.8 µM; AID 652067; 370,000 tested, 1.4% active; HEK293 hcDAF-12 lit1-tk-luc reporter, luminescence; 0% DMSO, 100% Δ7-dafachronic acid;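 active = activation above the mean of all tested compounds plus 3 SD, cut at about 5.5% in these data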;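 also: 100% = response to 3 µM Δ7-dafachronic acid high control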
DAX1 inh-1: inhibitors of human orphan nuclear receptor DAX1 (NR0B1) | AID 504766 | P51843 | HEK293 Gal4-DAX1 luciferase reporter, luminescence | 340,000 tested, 0.99% active | inhibition, % at 6.75 µM;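 active = inhibition above the mean over all tested compounds plus 3 SD, cut at about 4.2% in these data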;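 also: 0% = DAX1-transfected cells with DMSO and 100% = empty-vector control cells with DMSO; inhibition shows as a rise in luminescence from relieved DAX1 repression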
Target sequence (P51843 207-470 limits assumed): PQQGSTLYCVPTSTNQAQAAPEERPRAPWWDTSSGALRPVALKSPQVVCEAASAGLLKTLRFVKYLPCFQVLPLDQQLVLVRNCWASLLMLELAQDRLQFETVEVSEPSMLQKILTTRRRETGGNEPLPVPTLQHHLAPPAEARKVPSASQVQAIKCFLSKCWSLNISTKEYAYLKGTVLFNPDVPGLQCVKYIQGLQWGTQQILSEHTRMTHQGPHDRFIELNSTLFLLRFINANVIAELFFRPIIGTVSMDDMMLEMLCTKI
DAX1 inh-2: blocks DAX1 repression of SF-1 activated StAR promoter; HEK293T StAR-luciferase reporter, SF-1/DAX-1 repression relief; inhibition, % at 6.8 µM; 370,000 tested, 1.1% active; AID 652010;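 active = inhibition above the mean over all tested compounds plus 3 SD, cut at about 3.6% in these data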;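 also: 0% = DAX-1 cells with DMSO and 100% = cells lacking DAX-1 with DMSO; higher inhibition means more luminescence from relief of DAX-1 repression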
hgDAF12 agonist: activates the H. glycines DAF-12 receptor ligand-binding domain; HEK293 GAL4-hgDAF12 UAS-luciferase reporter, agonist luminescence; normalized to butyrate control; activation, % at 6.8 µM; 370,000 tested, 1.8% active; AID 687014;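 active = activation above a cutoff set at the mean of all screened compounds plus 3 SD, cut at about 10% in these data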;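 also: 0% = DMSO wells and 100% = sodium butyrate wells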
ssDAF-12 act: S. stercoralis DAF-12 activation, primary screen | HEK293 ssDAF-12/GRIP1 lit1-tk-luc reporter, luminescence; % of 3 µM dafachronic acid response | activation, % at 6.8 µM | 370,000 tested, 1% active;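 active = activation above the mean over all tested compounds plus 3 SD, cut at about 0.9% in these data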;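 also: 0% = DMSO-only wells and 100% = 3 µM delta7-dafachronic acid wells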
SMARCA2 act: increases SMARCA2 function in MMTV reporter cells | MG213 cells, MMTV-luciferase reporter, dexamethasone, overnight | activation, % at 9.1 µM | 370,000 tested, 1% active | AID 652017; in the data active = activation above about 7.8%;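 also: 0% = vehicle wells and 100% = reference activator wells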
SMARCA2 conf: confirmation of SMARCA2 (BRM) function activators; activation, % at 9.1 µM; shares compounds with SMARCA2 act; 3,500 tested, 30% active; MG213 cells, MMTV-luciferase with dexamethasone, luminescence, overnight; MG213 cells expressing E1A, Rb sequestered; DMSO wells 0%, reference activator 100%;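 active = activation above its plate's cutoff, the mean activation of tested wells plus 3 SD, cut at about 7.9% in these data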
GAL4-VP16 Luc: activates GAL4-VP16 luciferase, flagging SMARCA2 activator hits | activation, % at 9.1 µM | 3,500 tested, 41% active | HEK293 GAL4-VP16 pG5luc reporter, luciferase luminescence; scaled: DMSO wells 0%, SAHA wells 100% | shares compounds with SMARCA2 act;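 active = activation above the solvent-only control well mean plus 3 SD, averaged across control plates, cut at about 5.2% in these data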
Starred values were filed as active, the others as inactive; . = no result shown. The list is not random: actives were taken first. Their share in the collection is about 4.8%.

SMILES	hcDAF12 agonist	DAX1 inh-1	DAX1 inh-2	hgDAF12 agonist	ssDAF-12 act	SMARCA2 act	SMARCA2 conf	GAL4-VP16 Luc
CC(C)C(=O)Nc1c(-c2ccccc2)c(=O)c2ccccc2n1C	1.8	0.9	0.4	-0.1	-1.8	-0.5	.	.
COc1ccc(Cn2cc3c(-c4ccc(F)cc4)nnc-3c3cc(OC)c(OC)cc32)cc1	-1.0	0.4	-0.9	-3.2	-1.4	22.1*	46.6*	0.5
Cn1cc(CN2CC3C[C@@H]4CC2C[C@H](C3)C4)c(-c2ccc3c(c2)OCCO3)n1	0.0	0.9	0.9	2.2	-1.8	-2.7	.	.
NC(=O)C1CCCN(S(=O)(=O)c2ccccc2)C1 (stereo unspecified)	1.7	0.8	-0.4	-0.5	-1.6	2.1	.	.
O=C(NCCN1CCCC1)c1ccc2c(=O)n(CCc3ccccc3)c(=O)[nH]c2c1	1.1	1.7	1.3	5.4	-1.0	8.2*	10.5*	1.3
O=[N+]([O-])c1ccc(N/N=C/C=C/c2ccco2)cc1	-0.4	2.2	0.2	2.0	-0.7	8.2*	2.6	6.5*
COc1ccc(C)cc1NC(=O)c1cnc2n(c1=O)CCS2	0.2	1.9	1.3	0.8	-1.8	9.8*	3.0	1.9
CCCCOC(=O)NC(NCC(O)c1ccccc1)(C(F)(F)F)C(F)(F)F (stereo unspecified)	-1.5	-0.8	0.7	-1.5	-1.5	-2.3	.	.
O=C1NC2c3c(Cl)sc(Cl)c3C(=O)C2O1 (stereo unspecified)	0.4	0.0	-0.1	-1.4	-1.1	15.4*	9.0*	1.4
Cc1ccccc1Cn1c([N+](=O)[O-])cnc1C	-0.7	0.6	-0.3	-0.6	-1.0	9.9*	-2.1	-0.2
COc1cc(NC(=S)NC(=O)C(C)C)ccc1NC(=O)c1cc2ccccc2o1	-0.2	1.4	0.4	-2.4	-2.0	1.7	.	.
CCn1c(NCc2cc(OC)c(OC)c(OC)c2)nc2ccccc21	-3.4	2.0	-1.0	-1.1	-1.4	-1.0	.	.
COc1ccc(NC(=O)c2cccs2)cc1	0.5	0.0	1.1	9.3	-0.8	4.7	.	.
COc1ccc(OC)c2sc(N(CCCN(C)C)C(=O)CCS(=O)(=O)c3ccccc3)nc12	-0.6	-2.9	1.4	-2.6	-0.6	9.9*	-15.4	-0.8
Cc1cn2c(N)c(C=C3C=C(Cl)C(=O)C(Cl)=C3)c(=O)nc2s1	1.2	0.7	0.9	1.2	-0.7	-0.9	.	.
Cc1cccc(NC(=O)c2ccccc2OCC(=O)c2ccc(F)cc2)c1	0.2	-1.5	-0.3	-1.0	-1.4	0.2	.	.
COCC1CCN(C(=O)C2CCC(=O)N(Cc3ccc(Cl)cc3)C2)CC1 (stereo unspecified)	1.0	0.3	-1.0	-0.2	-1.4	8.3*	-1.2	-0.1
O=C(CSC1=Nc2ccccc2C2=NC(Cc3c[nH]c4ccccc34)C(=O)N12)NC1CCCCC1 (stereo unspecified)	3.0	-2.1	0.1	2.7	-0.8	8.6*	0.7	0.2
COc1ccc(-c2coc3cc(OC)cc(OC)c3c2=O)cc1	0.9	-0.5	2.8	4.3	-0.8	4.0	.	.
COc1ccc(CC(=O)NC2=NCCS2)cc1	0.3	0.1	0.7	0.3	-1.1	-0.7	.	.
Cc1cccc(NC(=O)CN2C(=O)N/C(=C/c3cc(C)n(-c4ccncc4)c3C)C2=O)c1	-2.8	0.2	-1.1	0.4	-1.4	-1.1	.	.
Cc1ccc(-c2cccc(NC(=O)C3C4C=CC(C4)C3C(=O)O)c2)o1 (stereo unspecified)	-0.5	1.6	0.4	-0.3	-0.8	9.4*	0.6	-0.2
Cc1cccc(NC(=S)N(CCCN2CCOCC2)Cc2cn(C)c3ccccc23)c1	-0.1	0.7	0.2	3.5	-0.1	4.7	.	.
O=C(Nc1nc2ccsc2c(=O)s1)c1ccc(Cl)cc1	5.1	5.8*	1.6	8.9	0.9*	13.8*	10.4*	9.1*
O=C(CN1CCC(c2nc3ccccc3s2)CC1)NCc1cccs1	-3.5	-3.3	-3.2	-5.8	-2.8	-4.8	.	.
SMILES	hcDAF12 agonist	DAX1 inh-1	DAX1 inh-2	hgDAF12 agonist	ssDAF-12 act	SMARCA2 act	SMARCA2 conf	GAL4-VP16 Luc
O=C(Cn1sc2ccccc2c1=O)Nc1ccc(F)cc1	-0.2	0.7	-0.3	1.9	-0.8	9.2*	10.7*	-0.4
Cc1cc(C)c(S(=O)(=O)c2cccc(Cl)c2)c(=O)[nH]1	-1.1	0.2	0.1	-2.1	-0.9	11.1*	-3.4	0.0
COc1ccc(NC2c3ccccc3C(=O)N2c2ccccn2)cc1Cl (stereo unspecified)	1.8	-0.3	1.0	0.6	-1.4	8.2*	1.6	0.6
COc1ccc(/C(O)=C2/C(=O)C(=O)N(c3ccccn3)C2c2ccc(F)cc2)cc1 (stereo unspecified)	0.2	2.3	0.9	9.7	-0.5	11.3*	1.0	2.1
O=[N+]([O-])c1ccc(N=NN(CCO)CCO)cc1	-1.8	0.6	-0.2	-1.0	-1.1	-3.3	.	.
CCOC(=O)c1sc(N/N=C/c2ccccc2)nc1C	4.0	1.7	2.6	6.9	1.2*	8.7*	21.0*	13.3*
CC(C)(C)n1nc2c(c1NC(=O)COc1ccc3ccccc3c1)CS(=O)(=O)C2	-2.0	-0.2	0.2	-2.9	-1.9	-1.6	.	.
Cc1nnc(Sc2cc(NCCCO)c([N+](=O)[O-])c3nonc23)s1	0.9	-0.2	-1.1	-2.2	-0.9	10.2*	-14.5	0.8
CN(C)/C=N/c1c(C#N)cnn1-c1nc2ccccc2s1	-1.4	1.4	-1.2	-5.0	-1.9	0.1	.	.
CNC(=O)c1[nH]cnc1C(=O)NCC(=O)OC(C)(C)C	-1.3	2.4	-0.2	1.6	-0.8	1.3	.	.
CC(C)Nc1ccc(Nc2ccnc3cc4ccccc4cc23)cc1	2.0	-2.3	-1.4	-2.8	-1.1	12.3*	9.1*	-0.5
COc1cccc(N2C(=NC(=O)C3CCCCC3)SC3CS(=O)(=O)CC32)c1 (stereo unspecified)	0.3	0.4	0.1	1.0	-1.4	4.5	.	.
Cn1nc(C(=O)N2CCN(c3ccccn3)CC2)c2ccccc2c1=O	-0.2	-0.2	0.5	-2.9	-1.4	-2.1	.	.
CC(c1c[nH]c2ccccc12)c1cn(C)c2ccccc12 (stereo unspecified)	2.1	.	-1.4	2.1	-0.5	-3.5	.	.
N#Cc1c(NCCN)nc(-c2ccco2)c2c1CCCC2	-0.4	-0.5	-1.1	1.2	-1.0	9.7*	30.7*	-0.4
CS(=O)(=O)c1ccc(Cl)c(NC(=O)Cc2ccccc2F)c1	0.4	-1.2	0.3	-1.6	-1.4	-3.4	.	.
COc1ccc(OC)c(S(=O)(=O)Nc2cccc3ccccc23)c1	5.0	.	-0.3	-0.2	-0.3	0.8	.	.

Compound activity from PubChem.
